The campaign covered roughly 330,000 compounds. About 4,900 (1.5%) were called active.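 Rule for the calls: active = inhibition above about 50% at the single test dose (limit read from the data); inactive = the rest.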 The sample as a whole holds a higher share of actives than the screen did.

For this experiment, the target named is Sentrin-specific protease 7 (Homo sapiens) (UniProt Q9BQF6). As to the kind of experiment: blockers of human SENP7 peptidase activity – biochemical, luminescence, uHTS, primary screen (AID 434973).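 Note: plate controls were DMSO with enzyme for no effect and no enzyme buffer wells for full effect.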 Particulars: recombinant SENP7, Z-RLRGG-aminoluciferin luminescence, 40 min; at 5 µM; hits give high values.
As to `CCOc1ccccc1NC(=O)c1cccnc1`, the inhibition was -1.12% (inactive).

As for `CC(=O)c1cccc(NC(=O)COc2ccc(S(=O)(=O)N3CCOCC3)cc2)c1`, the inhibition is 3.63% (inactive). The figure for `COC(=O)c1ccc([C@@H](O)[C@H](C)C(=O)CC(=O)OC(C)(C)C)cc1` is 6.36% (inactive); for `Cc1ccc(OCC(=O)Nc2ccccc2Sc2ccc(Cl)cc2)c([N+](=O)[O-])n1` it is 3.81% (inactive). As to `O=C(c1ccc(=O)oc1)N1CCC(C(O)(c2ccccc2)c2ccccc2)CC1`, the inhibition is -5.43% (inactive). For `Fc1ccccc1/C=N/Nc1cc(N2CCCCC2)ncn1`, the inhibition is 69.8% (active). Take `Cc1cc(N=Nc2ccc3ccccc3c2)ccc1O`: the inhibition is 97.5% (active). Under `CCOC(=O)c1cccnc1NC(=O)c1ccncc1` stands -6.19% (inactive); under `CC(C)c1c(O)nc(SCCOc2ccc(Cl)cc2)[nH]c1=O`, 8.54% (inactive). Under `COc1cccc(Nc2nc(N)c([N+](=O)[O-])c(NCc3ccco3)n2)c1` stands 3.33% (inactive); under `COC(=O)c1ccc(COc2ccc(C#N)cc2)o1`, 0.574% (inactive). The figure for `COc1ccc(CN2CCOC2=O)cc1OC` is 0.943% (inactive). On to `CC1CN(c2cc(=O)n(-c3cccc(Br)c3)c(=O)[nH]2)CC(C)O1` (stereo unspecified), for which the inhibition is 4.5% (inactive). The figure for `Cc1cccc(NC(=O)/C=C/c2ccc3c(c2)OCO3)n1` is 78% (active); for `COc1ccccc1-c1nnc(NC(=O)c2ccc3ncsc3c2)o1` it is 4.87% (inactive); for `O=S(=O)(NCCCc1ccccc1)c1ccc(Br)cc1` it is 5.53% (inactive). Under `CCc1nnc(NC(=O)CSCc2cc(=O)n3cc(C)sc3n2)s1` stands -0.123% (inactive). Under `O=C(Cn1cnc2ccccc2c1=O)NNC(=O)c1ccccc1F` stands -11% (inactive). As to `O=C(Nc1nnc(C2CC2)s1)c1ccccn1`, the inhibition is 57.4% (active). Under `Cc1ccnc(NC(=O)Cn2ccc([N+](=O)[O-])n2)c1` stands 10% (inactive). Turning to `CCC1(CC)NC(=O)N(CC(=O)OCC(=O)Nc2ccc(C(F)(F)F)cc2)C1=O`, the inhibition is -0.704% (inactive). Under `CCC(=NC1CC(C)(C)NC(C)(C)C1)C1=C(O)CC(C)(C)CC1=O` stands -2.04% (inactive); under `Cc1ccc(-c2csc(NC3OC(=O)c4ccccc43)n2)cc1` (stereo unspecified), -11.5% (inactive); under `CCc1cc(=O)oc2cc(OCC(=O)N3CCCc4ccccc43)ccc12`, -13.1% (inactive). Under `CC(=O)c1sc(NC(=O)c2ccc(C)cc2)nc1C` stands 71.5% (active); under `COc1cc(/C=C2\Oc3ccc(C#Cc4ccc(O)cc4)cc3C2=O)cc(OC)c1`, -7.29% (inactive). The figure for `CCOC(=O)c1ccc(Nc2cc(C)nc3nc(C)nn23)cc1` is 0.148% (inactive). Take `Cc1nc2ccccc2c(=O)n1-c1ccc(NS(=O)(=O)c2ccc(F)cc2F)cc1`: the inhibition is -0.987% (inactive). The figure for `CC(C)n1cnc2c(NCc3ccccc3)cc(OCC3CCN(C)CC3)cc21` is 52.7% (active); for `Cc1cc(C(=O)N/N=C/c2ccc(N3CCOCC3)cc2)c(C)o1` it is 85.5% (active). On to `CCOc1ccc(N/C=C/C(=O)c2ccccc2)cc1`, for which the inhibition was 99.3% (active). The figure for `Cc1cnc(C(=O)N2CCCC(N3CCN(c4ccccc4F)CC3)C2)cn1` (stereo unspecified) is -6.9% (inactive). The figure for `O=C1C2C3C=CC(C3)C2C(=O)N1c1ccc(S(=O)(=O)Nc2nccs2)cc1` (stereo unspecified) is 4.27% (inactive); for `CCOc1cc(NC(=O)CCl)c(OCC)cc1NC(C)=O` it is 5.15% (inactive); for `O=C(c1ccc(F)cc1)n1cc(C(=S)N2CCOCC2)c2ccccc21` it is -1.66% (inactive). The figure for `Cc1cnc(NC(=O)c2ccccn2)s1` is 82.8% (active); for `CCOC(=O)c1cnc2sccn2c1=O` it is 0.0796% (inactive); for `CC(=O)C1C(c2ccc(Cl)cc2)c2c(n[nH]c2C)CC1(C)O` (stereo unspecified) it is -1.26% (inactive).

`COc1cc2c(cc1OC)C(C)N(S(=O)(=O)c1cnc(Cl)c(Cl)c1)CC2` (stereo unspecified): the inhibition was 7.13% (inactive). The figure for `COc1ccccc1NC(=O)c1ccc(N2CC3CC(C2)c2cccc(=O)n2C3)c(NC(=O)c2cccnc2)c1` (stereo unspecified) is 70.4% (active); for `O=C(COC(=O)c1c2c(nc3ccccc13)CCCC2)c1ccc(Br)s1` it is 14.3% (inactive). The figure for `CCCCSc1nnc(-c2ccc(C)cc2)o1` is 58.9% (active); for `Cn1cccc1C(=O)OCC(=O)NCCc1ccccc1` it is -5.93% (inactive); for `Cc1cc2nc(-c3ccc(NC(=O)c4cccnc4)cc3)oc2cc1C` it is -3.95% (inactive). The figure for `CC(C)(C)c1cc[n+](-c2[nH]c(=O)sc2/C=N/N=C(\[O-])c2ccccc2)cc1` is 1.22% (inactive); for `O=C(Nc1ccc(N2CCOCC2)cc1)c1cccc(S(=O)(=O)N2CCOCC2)c1` it is 8.65% (inactive).

As to `Cc1cc(NC(=O)C(C)N2C(=O)c3ccccc3S2(=O)=O)no1` (stereo unspecified), the inhibition was 3.21% (inactive). The figure for `CC(C)c1ccc(NC(=O)CCN2C(=O)c3ccc([N+](=O)[O-])cc3C2=O)cc1` is -0.0494% (inactive). In the case of `CC(OC(=O)CN1C(=O)c2ccccc2C1=O)C(=O)c1ccccc1` (stereo unspecified), the inhibition was 5.15% (inactive).

For `Cc1cc(C)nc(NC(=O)c2cccc([N+](=O)[O-])c2)c1`, the inhibition was 2.66% (inactive). Under `O=C(COC(=O)c1ccccn1)NNC(=O)c1ccc(Br)cc1` stands 8.04% (inactive). The figure for `O=C(O)c1cc2ccccc2c(=O)s1` is -3.56% (inactive). Under `Cc1ccc(-n2c(C)cc(C(=O)CSc3nnc4ccccn34)c2C)cc1` stands -18.4% (inactive). Turning to `COc1ccc(NC(=O)C2COc3ccccc3O2)cc1` (stereo unspecified), the inhibition was -20.8% (inactive). Under `COc1cc(NC(=O)c2cc([N+](=O)[O-])ccc2Br)ccc1NC(=O)c1ccco1` stands -5.49% (inactive). The figure for `O=C(Nc1ccncc1)c1cc2ccccc2o1` is 60.6% (active); for `O=S(=O)(c1ccc(F)cc1)N1CCN(C(=S)NCc2ccco2)CC1` it is -0.183% (inactive); for `Cc1cc(C)nc(-n2ncc3c2CC(c2ccc(C(C)C)cc2)CC3=O)n1` (stereo unspecified) it is 9.11% (inactive). `Cc1ccc(C2(C)NC(=O)N(CC(=O)Nc3ccccc3C(=O)N3CCCCC3)C2=O)cc1` (stereo unspecified): the inhibition was 12.4% (inactive).

For `CCOC(=O)N1CCC(NC(=O)CN2C(=O)COc3ccc(C(C)(C)C)cc32)CC1`, the inhibition is -10.5% (inactive). Under `O=C1/C(=C/c2cccs2)SC(=S)N1C1CCS(=O)(=O)C1` (stereo unspecified) stands 0.763% (inactive).

Source of the values: PubChem BioAssay AID434973 (Sanford-Burnham Center for Chemical Genomics, 2010).
